# Measured values: PubChem BioAssay (NCATS)
# Inconclusive results are not listed. Unmarked numbers belong to inactive results. Calls of active or inactive are those of the source. The call rests on the fitted dose curve; in most records, active means well fitted cell-killing curve with a large enough effect; inconclusive means small, poorly fitted or top-dose-only effect, or effect the other way; inactive means no such curve, though single readings can be large or run the other way.
# Experiment: Quantitative High-Throughput drug screen in 47 multiple myeloma cell lines against the NCATS MIPE library collection: EJM_DSMZ cell viability assay (AID 1918926; further: nearly all actives have a fitted effect of over 30% in size;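 on viability, % of control: 100% = DMSO-only wells and 0% = media-only wells without cells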)
# Conditions: EJM myeloma cell viability, CellTiter-Glo ATP, 48 h; series mostly up to 45.8 µM; viability, % of control: at the top concentration
# Procedure, shortened: (§1)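 Viability readout: CellTiter-Glo luminescence following 5 min room-temperature incubation with reagent. Prior exposure: 48 h, 37C, humidified 5% CO2, 500 cells per well.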
# Potency means the concentration at half of the fitted maximal effect.
Structure (SMILES),"viability, % of control [%]",Potency
Cc1cc(NC(=O)Nc2ccc(N(C)C)cc2)c2cc(F)cc(F)c2n1,84,
OC[C@H]1O[C@@H](Oc2ccc(O)cc2)[C@H](O)[C@@H](O)[C@H]1O,80.2,
Cc1cnc(-c2cc(N3CCN(C(=O)CCS(C)(=O)=O)CC3)ncc2Cl)c(C)c1,,0.0132 µM (active)
C[C@@H](NC(=O)c1ncnc(N)c1Cl)c1ncc(C(=O)Nc2cc(C(F)(F)F)c(Cl)cn2)s1,98.7,
CNc1nc(Nc2ccc(C(=O)N3CCOCC3)cc2OC)ncc1Cl,103,
COc1ccc(-c2ccc3ncc4c(c3c2)n(-c2ccc(N3CCNCC3)c(C(F)(F)F)c2)c(=O)n4C)cn1,,0.0332 µM (active)
CCOC(=O)N1CCN([N+]([O-])=NOc2cc(ON=[N+]([O-])N3CCN(C(=O)OCC)CC3)c([N+](=O)[O-])cc2[N+](=O)[O-])CC1,,2.64 µM (active)

# Experiment: Quantitative High-Throughput drug screen in 47 multiple myeloma cell lines against the NCATS MIPE library collection: AMO1_DSMZ cell viability assay (AID 1918927; further: nearly all actives have a fitted effect of over 30% in size;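 on viability, % of DMSO: 100% = DMSO only wells and 0% = cell-free media only wells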)
# Conditions: AMO1 myeloma cells viability, CellTiter-Glo ATP luminescence, 48 h; series mostly up to 45.8 µM; viability, % of DMSO: at the top concentration
# Procedure, shortened: as §1
Structure (SMILES),"viability, % of DMSO [%]",Potency
COc1cc2nccc(Oc3ccc(NC(=O)Nc4ccc(F)cc4F)c(F)c3)c2cc1OC,96.5,
Nc1nc(Cl)nc2c1ncn2[C@@H]1O[C@H](CO)[C@@H](O)[C@H]1F,,0.0418 µM (active)
CN[C@@H]1CN(c2ccc3c(=O)c(C(=O)O)cn(-c4nccs4)c3n2)C[C@@H]1OC,,0.812 µM (active)
NS(=O)(=O)c1cc(Cl)c(Cl)c(S(N)(=O)=O)c1,111,
COc1cc2ncn(-c3cc(OCc4ccccc4S(C)(=O)=O)c(C#N)s3)c2cc1OC,101,
CC[C@H](C)C(=O)O[C@H]1C[C@H](O)C=C2C=C[C@H](C)[C@H](CC[C@@H](O)C[C@@H](O)CC(=O)O)[C@H]21,119,
CC(C)[C@H](O)C(=O)N[C@@H](C)C(=O)N[C@@H]1C(=O)N(C)CCc2ccccc21,104,
Fc1ccc(CNc2ncnc3ccc(F)cc23)cc1,,7.43 µM (active)
COc1ccc(CCN(C)CCCOc2ccc(S(=O)(=O)c3[nH]c4ccccc4c3C(C)C)cc2)cc1OC,128,
CC(NCCc1ccc(O)cc1)C(O)c1ccc(O)cc1 (configuration not stated),130,
Cc1ccccc1-n1c(Cn2nc(-c3cccc(O)c3)c3c(N)ncnc32)nc2cccc(C)c2c1=O,,0.372 µM (active)
C=CCc1cccc(C=NNC(=O)CN2CCN(Cc3ccccc3)CC2)c1O,,5.26 µM (active)
CCCCC[C@H](O)C=C[C@H]1[C@H](O)CC(=O)[C@H]1CC=CCCCC(=O)O,121,
CCCCc1ccc(NS(=O)(=O)c2ccc(C)c(C(=O)N3CCN(c4cccc(C)c4C)CC3)c2)cc1,114,
O=C(c1ccc(C(=O)N2CCC(N3CCCC3)CC2)c(Nc2ccccc2)c1)N1CCC(N2CCCC2)CC1,118,
CC(C)C[C@@H](C(=O)N[C@H](C(=O)OC1CCCC1)c1ccccc1)[C@H](O)C(=O)NO,108,

# Experiment: Quantitative High-Throughput drug screen in 47 multiple myeloma cell lines against the NCATS MIPE library collection: ARP1_JJKsccF8 cell viability assay (AID 1918928; further: nearly all actives have a fitted effect of over 40% in size;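 on viability: 100% = DMSO only wells and 0% = medium only wells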)
# Conditions: ARP1 myeloma cells viability, CellTiter-Glo ATP, 48 h; series mostly up to 45.8 µM; viability: at the top concentration
# Procedure, shortened: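 Each line was plated at 500 cells/well and treated 48 h with library drugs. Viability came from CellTiter-Glo luminescence relative to DMSO and cell-free medium controls.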
Structure (SMILES),viability [%],Potency
COc1cc2nccc(Oc3ccc(NC(=O)Nc4ccc(F)cc4F)c(F)c3)c2cc1OC,69.4,
Nc1nc(Cl)nc2c1ncn2[C@@H]1O[C@H](CO)[C@@H](O)[C@H]1F,,2.35 µM (active)
CN[C@@H]1CN(c2ccc3c(=O)c(C(=O)O)cn(-c4nccs4)c3n2)C[C@@H]1OC,,1.82 µM (active)
NS(=O)(=O)c1cc(Cl)c(Cl)c(S(N)(=O)=O)c1,,8.33 µM (active)
COc1cc2ncn(-c3cc(OCc4ccccc4S(C)(=O)=O)c(C#N)s3)c2cc1OC,104,
CC[C@H](C)C(=O)O[C@H]1C[C@H](O)C=C2C=C[C@H](C)[C@H](CC[C@@H](O)C[C@@H](O)CC(=O)O)[C@H]21,112,
CC(C)[C@H](O)C(=O)N[C@@H](C)C(=O)N[C@@H]1C(=O)N(C)CCc2ccccc21,111,
Fc1ccc(CNc2ncnc3ccc(F)cc23)cc1,,6.62 µM (active)
COc1ccc(CCN(C)CCCOc2ccc(S(=O)(=O)c3[nH]c4ccccc4c3C(C)C)cc2)cc1OC,87.6,
CC(NCCc1ccc(O)cc1)C(O)c1ccc(O)cc1 (configuration not stated),112,
Cc1ccccc1-n1c(Cn2nc(-c3cccc(O)c3)c3c(N)ncnc32)nc2cccc(C)c2c1=O,,3.32 µM (active)
C=CCc1cccc(C=NNC(=O)CN2CCN(Cc3ccccc3)CC2)c1O,,9.35 µM (active)
CCCCC[C@H](O)C=C[C@H]1[C@H](O)CC(=O)[C@H]1CC=CCCCC(=O)O,70.7,
CCCCc1ccc(NS(=O)(=O)c2ccc(C)c(C(=O)N3CCN(c4cccc(C)c4C)CC3)c2)cc1,,20.9 µM (active)
O=C(c1ccc(C(=O)N2CCC(N3CCCC3)CC2)c(Nc2ccccc2)c1)N1CCC(N2CCCC2)CC1,,5.26 µM (active)
CC(C)C[C@@H](C(=O)N[C@H](C(=O)OC1CCCC1)c1ccccc1)[C@H](O)C(=O)NO,,14.8 µM (active)

# Experiment: Quantitative High-Throughput drug screen in 47 multiple myeloma cell lines against the NCATS MIPE library collection: ARD_JJKsccE7 cell viability assay (AID 1918929;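 on viability: 100% = DMSO-only wells and 0% = media-only wells without cells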)
# Conditions: ARD myeloma cell line viability, CellTiter-Glo, 48 h; series mostly up to 45.8 µM; viability: at the top concentration
# Procedure, shortened: as §1
Structure (SMILES),viability,Potency
COc1cc2nccc(Oc3ccc(NC(=O)Nc4ccc(F)cc4F)c(F)c3)c2cc1OC,115%,
Nc1nc(Cl)nc2c1ncn2[C@@H]1O[C@H](CO)[C@@H](O)[C@H]1F,,0.418 µM (active)
CC1C(=O)OC2C(O)C34C5CC(C(C)(C)C)C36C(OC(=O)C6O)OC4(C(=O)O5)C12O (configuration not stated),139%,
CN[C@@H]1CN(c2ccc3c(=O)c(C(=O)O)cn(-c4nccs4)c3n2)C[C@@H]1OC,156% [at 23.2 µM],
NS(=O)(=O)c1cc(Cl)c(Cl)c(S(N)(=O)=O)c1,135%,
COc1cc2ncn(-c3cc(OCc4ccccc4S(C)(=O)=O)c(C#N)s3)c2cc1OC,116%,
CC[C@H](C)C(=O)O[C@H]1C[C@H](O)C=C2C=C[C@H](C)[C@H](CC[C@@H](O)C[C@@H](O)CC(=O)O)[C@H]21,125%,
CC(C)[C@H](O)C(=O)N[C@@H](C)C(=O)N[C@@H]1C(=O)N(C)CCc2ccccc21,127%,
Fc1ccc(CNc2ncnc3ccc(F)cc23)cc1,,4.69 µM (active)
COc1ccc(CCN(C)CCCOc2ccc(S(=O)(=O)c3[nH]c4ccccc4c3C(C)C)cc2)cc1OC,156%,
CC(NCCc1ccc(O)cc1)C(O)c1ccc(O)cc1 (configuration not stated),118%,
Cc1ccccc1-n1c(Cn2nc(-c3cccc(O)c3)c3c(N)ncnc32)nc2cccc(C)c2c1=O,,1.05 µM (active)
C=CCc1cccc(C=NNC(=O)CN2CCN(Cc3ccccc3)CC2)c1O,,9.35 µM (active)
CCCCC[C@H](O)C=C[C@H]1[C@H](O)CC(=O)[C@H]1CC=CCCCC(=O)O,150%,
CCCCc1ccc(NS(=O)(=O)c2ccc(C)c(C(=O)N3CCN(c4cccc(C)c4C)CC3)c2)cc1,117%,
O=C(c1ccc(C(=O)N2CCC(N3CCCC3)CC2)c(Nc2ccccc2)c1)N1CCC(N2CCCC2)CC1,146%,
CC(C)C[C@@H](C(=O)N[C@H](C(=O)OC1CCCC1)c1ccccc1)[C@H](O)C(=O)NO,,4.69 µM (active)
CCOC(=O)N1CCN([N+]([O-])=NOc2cc(ON=[N+]([O-])N3CCN(C(=O)OCC)CC3)c([N+](=O)[O-])cc2[N+](=O)[O-])CC1,,0.0526 µM (active)
